# D2 antag = D2 dopamine receptor (human) antagonism; AID 485344; inhibition, % at 10 µM; HEK293 TREx D2 cells, calcium flux, dopamine EC80; 340,000 tested, 2% active; in the data active = inhibition above about 30%; inactive = below that, where a call was filed; note: 0% is about no effect
# Target sequence (P14416 whole entry, looked up): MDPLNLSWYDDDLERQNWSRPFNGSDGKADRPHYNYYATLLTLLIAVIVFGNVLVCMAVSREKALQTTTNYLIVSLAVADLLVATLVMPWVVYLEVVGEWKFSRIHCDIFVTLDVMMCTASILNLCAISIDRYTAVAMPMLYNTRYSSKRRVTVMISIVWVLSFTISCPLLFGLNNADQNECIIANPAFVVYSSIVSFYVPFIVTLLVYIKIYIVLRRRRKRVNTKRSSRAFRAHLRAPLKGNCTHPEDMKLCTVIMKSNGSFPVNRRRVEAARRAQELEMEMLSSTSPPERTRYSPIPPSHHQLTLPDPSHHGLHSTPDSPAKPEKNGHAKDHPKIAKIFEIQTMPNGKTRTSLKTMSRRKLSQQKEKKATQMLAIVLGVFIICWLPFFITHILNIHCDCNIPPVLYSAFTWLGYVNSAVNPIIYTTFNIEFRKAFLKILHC
#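 Dopamine at EC80 is the agonist stimulus; test compounds precede it by 180 s. Calcium flux read kinetically in a force-coupled, inducible HEK293 T-REx D2 cell line.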
# D2 ag-1 = agonists of human D2 dopamine receptor (beta-arrestin); P14416; DiscoveRx PathHunter D2 beta-arrestin, luminescence, 90 min; 100% = 57 uM dopamine signal; activation, % (no concentration beside the values); 360,000 tested, 0.084% active; in the data active = activation above about 40%; inconclusive = between about 15% and that limit
#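 DiscoveRx PathHunter D2 beta-arrestin cells (2,100/well) attached overnight, then compound-stimulated 90 min at 37 C in HBSS/10 mM HEPES/0.1% Tween-20 buffer; beta-galactosidase complementation read by luminescence after 1 h at ambient temperature. Dopamine 57 uM final (EC100) as control.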
# D2 PAM-1 = positive allosteric modulators of human D2 dopamine receptor. AID 624464. DiscoveRx D2 beta-arrestin cells, luminescence, 90 min; 100% = 57 uM dopamine signal. P14416. potentiation, % (test concentration not listed). 360,000 tested, 0.23% active; in the data active = potentiation above about 50%; inconclusive = mostly about 30% to 49%
#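 PathHunter beta-arrestin assay in DiscoveRx D2 cells. Compounds were added with an EC20 of dopamine (50 nM final) for 90 min at 37 deg C. Luminescence was read 1 h after detection reagent, with 57 uM dopamine as the EC100 control.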
# D2 PAM-2 = positively modulates the human D2 dopamine receptor allosterically | 340,000 tested, 0.34% active | P14416 | HEK293 T-REx D2, calcium flux, EC20 dopamine potentiation | potentiation, % at 10 µM | AID 485347;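 active = potentiation over 3 SD above the plate norm, cut at about 30% in these data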; note: 0% is about no effect
#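 Primary screen. Calcium kinetics in induced HEK293 T-REx D2 cells: compound pre-addition 180 s, EC20 dopamine, 180 s more.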
# D2 ag-2 = agonists of human D2 dopamine receptor; AID 485358; HEK293 T-REx D2 cells, calcium flux agonist mode; 340,000 tested, 0.53% active; activation, % at 2 µM;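 active = activation over 3 SD above normal in the single-dose calcium agonist read, cut at about 30% in these data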; note: 0% is about no effect
#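 Agonism is scored from calcium flux in a force-coupled, inducible HEK293 cell line expressing D2, read kinetically for 180 s after compound addition against dopamine controls.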
# Numbers without * were called inactive; ? = inconclusive; · = no result given; ! = a repeat was not active. Rows were chosen to be rich in hits. Some 2.4% of all compounds tested hit in one or more screens of this group.
SMILES,D2 antag,D2 ag-1,D2 PAM-1,D2 PAM-2,D2 ag-2
CC(=O)OC(C)CS(=O)(=O)c1ccccc1 (stereo unspecified),30*,-3,0,26,0
Cn1c(=O)c2[nH]c(-c3ccccc3Cl)c(O)c2n(C)c1=O,·,4,25,·,·
Cc1cc(=O)[nH]c(SCC(=O)Nc2ccc(F)cc2)c1C#N,-4,-1,0,-4,1
COc1cccc(NC(=O)CSc2nc3ccc(NC(=O)c4ccco4)cc3s2)c1,·,·,·,10,-2
COc1cc(OC)c(NC2(c3ccccc3)C(=O)c3ccccc3C2=O)cc1Cl,·,·,·,-9,-1
C/C(=N\Nc1cccc([N+](=O)[O-])c1)c1cc(F)ccc1O,35*,-12,-16,18,-1
Cn1nnc(NC(=S)NC(=O)c2cc(Cl)ccc2Cl)n1,31*,-11,-44,-5,-2
O=C(CCC(=O)N1CCOc2ccc(Cl)cc21)NCc1ccccc1,37*,0,-11,-23,0
CC(=O)N1CCN(c2ccc(NCc3ccc(C)s3)cc2)CC1,50*,?,5,12,1
N#Cc1ccccc1Cn1c(=O)n(CCCC(=O)NCc2ccccc2Cl)c(=O)c2ccccc21,·,·,·,-8,1
CC(Sc1nnnn1C1CC1)C(=O)N1CC(=O)Nc2ccccc21 (stereo unspecified),47*,3,28,-1,0
O=C1CC(c2ccccc2)Cc2[nH]c(=O)c(-c3nc(-c4ccc(Cl)c(Cl)c4)cs3)cc21 (stereo unspecified),·,·,·,-6,1
Cc1cccc(C)c1NC(=O)C1CCCN1S(=O)(=O)c1ccc(-c2ccc(=O)[nH]n2)s1 (stereo unspecified),-4,-3,1,2,1
CCCN1C(=O)/C(=C\C=C2\N(CC)c3ccccc3C2(C)C)SC1=S,1,-1,-8,-9,22
CCN(CC(O)CON=C1c2ccccc2-c2ccccc21)S(=O)(=O)c1ccc(C)cc1 (stereo unspecified),34*,-1,-21,2,2
O=C(NCC1CCCO1)c1ccc(NC(=O)c2cccc(Br)c2)cc1 (stereo unspecified),·,6,94*,·,·
CC(=O)Nc1ccc(NC(=O)c2ncoc2-c2ccco2)cc1,·,·,·,-4,2
O=C(NC1=C(Nc2ccc(Cl)cc2)C(=O)c2ccccc2C1=O)c1ccccc1,7,12,51*,1,-1
CCOc1cc(C)c(Cl)cc1S(=O)(=O)N(C)C,49*,0,-3,7,0
C/C(=N\NC(=O)c1ccc(Br)cc1)C1C(=O)c2ccccc2C1=O,-2,-2,-14,-4,3
COc1cccc(C2=NN(S(C)(=O)=O)C(c3cn(-c4ccccc4)nc3-c3cccs3)C2)c1 (stereo unspecified),·,·,·,19,1
CC(=O)Nc1ccc(NC(=O)C2CCCN(S(=O)(=O)c3ccc(-n4cnnn4)cc3)C2)cc1 (stereo unspecified),12,-6,2,·,5
Cc1nn(C)c(C)c1CCC(=O)N1CCCC(Nc2ccc(C(C)C)cc2)C1 (stereo unspecified),-24,-1,-7,36*,0
Cc1cc(C)c(NC(=O)c2cc3c(=O)n4ccccc4nc3n2C)c(C)c1,·,·,·,6,1
CC(C)NCCOCCOc1ccc(Cl)cc1Br,67*,-3,-36,-29,0
SMILES,D2 antag,D2 ag-1,D2 PAM-1,D2 PAM-2,D2 ag-2
CC(C)CCNC(=O)c1ccc(Cn2c(=O)c3cccn3c3cccnc32)cc1,·,·,·,1,10
COc1ccc2oc(C)c(C(=O)c3ccc([N+](=O)[O-])cc3)c2c1,-2,?,84*,14,19
CC1=C(/C=C/C(C)=C/C=C/C(C)=C/C(=O)Nc2ccc(O)cc2)C(C)(C)CCC1,22,12,56*!,16,1
CCc1ccc2occ(CC(=O)Nc3sc4c(c3C(=O)NCCOC)CCCC4)c2c1,·,·,·,-2,0
Cc1ccc(NC2=C(Cl)C(=O)c3ccccc3C2=O)cc1,16,8,21,-4,0
O=C(CNC(=O)c1cccc(-n2cnnn2)c1)Nc1ccc(F)c(F)c1,38*,-2,-2,-20,0
COc1cccc(C2=NOC(C(=O)Nc3ccc4c(c3)OCO4)C2)c1OC (stereo unspecified),60*,1,-16,-25,0
Cc1nc(-c2cc(C#N)c(=O)[nH]c2C)cs1,8,0,0,0,1
CCOc1ccccc1NC(=O)c1ccc(F)c(S(=O)(=O)N2CCN(c3ccc(F)cc3)CC2)c1,·,·,·,3,0
Cn1nnnc1Sc1ncnc2scc(-c3ccc(C(F)(F)F)cc3)c12,1,·,·,-5,-1
COc1ccc(NC(=O)CSc2nc(O)cc(=O)n2-c2ccc(OC)cc2)cc1,7,5,6,40*,0
Cc1cc(C)cc(NC(=O)c2cc(S(=O)(=O)N3CCCCC3)c[nH]2)c1,·,·,·,0,1
Cc1ccc(OCC(O)CN2CCN(c3ccc(C)cc3)CC2)cc1 (stereo unspecified),53*,-2,-2,-24,0
Cc1ccc(S(=O)(=O)NCC(=O)Nc2cccc([N+](=O)[O-])c2)cc1,-12,1,-9,5,-1
O=C(c1ccccc1)N1CCc2cc(CNS(=O)(=O)c3ccccc3Cl)ccc21,·,·,·,-6,·
CC(=O)c1ccc(NC(=S)N2CCC(Cc3ccccc3)CC2)cc1,32*,-3,-12,-6,-1
COc1cccc(C(=O)C2CCCN(Cc3cccc(-n4cccn4)c3)C2)c1 (stereo unspecified),32*,-3,-10,-23,-1
Cc1ccc(NC(=O)C(C)Sc2nc(-c3ccccc3)cc(=O)[nH]2)cc1 (stereo unspecified),36*,-3,-7,-1,-1
CC1CC(C)CN(CCCNC(=O)CN2C(=O)CSc3ccc(S(=O)(=O)N4CCCCC4)cc32)C1 (stereo unspecified),52*,-4,-38,-3,0
CC(=O)c1ccc2c(c1)N(CCCN1CCC(CCO)CC1)c1ccccc1S2,74*,-9,-39,-15,-1
CCc1ccc(NC(=O)CC2C(=O)N(c3ccc(Cl)cc3)C(=O)N2Cc2cccs2)cc1 (stereo unspecified),·,·,·,·,1
COC(=O)CC(NS(=O)(=O)c1cccs1)c1ccccc1Cl (stereo unspecified),35*,-5,-5,-4,0
CC(=O)c1ccc(N2CCN(c3ncnc4c3cnn4-c3cc(Cl)ccc3C)CC2)cc1,·,·,·,8,0
O=C(Cn1cccc1C(=O)c1ccccc1)NCCCN1CCOCC1,4,-1,-21,-6,1
O=C1N/C(=N\S(=O)(=O)c2ccccc2)S/C1=C\c1cc([N+](=O)[O-])ccc1O,-19,-13,-25,-4,33*
